Luc counter: counter-screen: inhibitors of Kinase-Glo firefly luciferase | Q27757 | Kinase-Glo luciferase, ATP luminescence, 8 min | Potency, µM (series often up to 38.3 µM), for inactives: top-dose activity change, negative = inhibition, actives largely listed as inhibitors | 0.28% of 200,000 active | AID 1379; further: on the % scale 0 is the no-effect control and ±100 the full control effect; nearly all actives have a fitted effect of over 60% in size
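Compounds were added to a substrate mix at pH 7.2 (50 mM imidazole, 10 uM ATP, within the enzyme's linear range), followed by Kinase-Glo detection reagent; luminescence was measured after 8 minutes at ambient temperature.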
ELG1 genotox: inducers of genotoxicity in HEK293T ELG1-luciferase cells; 1.3% of 330,000 active; AID 504466; HEK293T ELG1-luciferase reporter, luminescence, 16 h; Potency, µM (series often up to 46 µM), for the others: at the highest dose activity change, positive = activation, usual class: activators; further: % of control where 0% means no effect; nearly all actives have a fitted effect of over 60% in size
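Reporter readout depends on ELG1 protein level, which increases with genetic stress. After 16 hr compound exposure at 37 °C, luciferase activity was quantified using ONE-Glo.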
Rab9 promoter act: activates the Rab9 promoter; Huh7 Rab9 promoter-luciferase reporter, luminescence, 24 h; Potency, µM (top dose mostly 9.22 µM), for the others: at the top dose activation, negative = inhibition, usual class: activators; 2.8% of 320,000 active; further: % of control where 0% means no effect; nearly all actives have a fitted effect of over 60% in size
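Luminescence from Amplite-detected luciferase (10 minutes, ambient) reports Rab9 promoter activation. Before that, stable Rab9-luciferase Huh7 cells (1500/well, reduced-serum OP-MEM I plus 10% FBS) were exposed to compound for 24 hours at 37C.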
NPC1 prom act: NPC1 promoter activation; Huh7 NPC1 promoter luciferase reporter, 24 h; Potency, µM (top dose mostly 9.22 µM), for inactives: at the top dose activation, hits mostly activators; 2.4% of 320,000 active; AID 485313; further: % of control where 0% means no effect; nearly all actives have a fitted effect of over 60% in size
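Stable NPC1-promoter luciferase Huh7 line; cpd (DMSO) 24 h, 37 °C, 5% CO2; Amplite luciferase reagent 10 min RT; luminescence readout. qHTS format.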
SMN2 splice enh: enhancers of SMN2 splice variant expression; Potency, µM (highest dose often 46.1 µM), inactives show at the top dose activity change, positive = activation, usual class: activators; 2.8% of 210,000 active; HEK293 SMN2-luciferase splicing reporter, luminescence, 30-36 h; further: % of control where 0% means no effect; nearly all actives have a fitted effect of over 55% in size
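HEK293 cells carry an SMN2 minigene-luciferase reporter in which exon 7 inclusion puts luciferase in frame. Cells were seeded at 2000 cells/well, attached for 10-12 hours, then exposed to compounds for 30-36 hours at 37C before ONE-Glo luminescence.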
FLuc counter: counter-screen for miR-21 project: firefly luciferase inhibitors or activators | AID 588342 | purified FLuc, Km substrates, luminescence inhibition | Potency, µM (doses to about 57.5 µM), inactives show top-dose activity change, negative = inhibition, usual class: inhibitors | 6.9% of 360,000 active;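 further: plate controls were vehicle for no effect and reference inhibitor for full effect; nearly all actives have a fitted effect of over 55% in size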
Target sequence (P08659 whole entry, looked up): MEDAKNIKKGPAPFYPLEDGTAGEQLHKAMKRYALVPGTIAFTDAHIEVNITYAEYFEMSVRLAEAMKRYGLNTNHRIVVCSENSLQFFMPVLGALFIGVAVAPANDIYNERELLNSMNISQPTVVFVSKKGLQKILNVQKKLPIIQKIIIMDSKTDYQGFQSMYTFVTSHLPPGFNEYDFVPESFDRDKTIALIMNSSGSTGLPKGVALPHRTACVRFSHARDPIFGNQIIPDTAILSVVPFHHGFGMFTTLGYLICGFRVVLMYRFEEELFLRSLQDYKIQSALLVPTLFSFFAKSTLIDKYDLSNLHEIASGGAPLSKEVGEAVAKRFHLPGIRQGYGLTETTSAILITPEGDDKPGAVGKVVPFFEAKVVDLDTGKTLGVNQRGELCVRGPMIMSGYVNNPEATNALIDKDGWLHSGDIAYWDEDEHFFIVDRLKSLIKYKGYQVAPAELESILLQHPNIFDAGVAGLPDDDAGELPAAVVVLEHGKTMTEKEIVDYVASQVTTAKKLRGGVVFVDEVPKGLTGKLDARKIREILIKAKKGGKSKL
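Purified P. pyralis luciferase, 10 nM final, with Km-level 10 uM D-luciferin and 10 uM ATP in 50 mM Tris acetate pH 7.5, 10 mM Mg acetate, 0.01% Tween-20, 0.05% BSA; 6-point qHTS titration about 60 µM downward; luminescence read.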
The depositor's hits bear a star; ? = inconclusive; . = no result given; [ ] = dose if it differs, or a comment. Most compounds without a hit are left out; they make up all but 7.5% or so of the library. The call rests on the fitted dose curve; in most records, active means well fitted curve in the direction sought with a large enough effect; inconclusive means small, poorly fitted or top-dose-only effect, or another doubt; inactive means no such curve, though single readings can be large; an effect the other way counts as inactive or inconclusive. Potency means the concentration at half of the fitted maximal effect.

SMILES | Luc counter | ELG1 genotox | Rab9 promoter act | NPC1 prom act | SMN2 splice enh | FLuc counter
CC(Oc1ccc(Cl)cc1Cl)C(=O)Nc1ccncc1 (centres undefined) | . | -12% | -4% | -2% | . | -2%
CC(C)OC(=O)c1c(NC(=O)c2cccs2)sc2c1CCCC2 | -7% | -7% | 5% | 3% | -4% | -1%
COc1ccc(-n2cc(CN3CCCC3)c(-c3cccc(F)c3)n2)cc1 | 1% | -1% | -6% | -3% | . | ?
CN(C)C=Nc1ncc2c([nH]c3ccccc32)c1C#N | 1% | -4% | ? | ? | 12% | ?
Cc1ccc2c(COC(=O)C3=COCCO3)cc(=O)oc2c1 | -5% | 1.8µM* | 0.79µM* | 3.2µM* | ? | 0.85µM*
O=C(c1cccc(F)c1)N1CCc2ccccc21 | 0% | -4% | -5% | -2% | 13% | 2%
CCOC(=O)c1csc(NC(=O)c2ccccc2)n1 | -4% | 8.2µM* | 1.8µM* | 3.2µM* | 11µM* | 12µM*
COc1ccc(CNC(=S)Nc2ccccc2F)cc1 | . | -1% | 8% | 8% | . | -9%
Cc1ccc(C)c(S(=O)(=O)NCC(c2ccco2)S(=O)(=O)c2ccc(F)cc2)c1 (centres undefined) | . | . | . | . | . | 4%
CCOC(=O)Cc1c(C)nc2cc(-c3ccc(C)cc3)[nH]n2c1=O | 4% | ? | 27% | 18% | ? | ?
Cc1ccccc1/C=C1\CCCc2ccccc2C1=O | ? | ? | 0.89µM* | 4µM* | 10µM* | 2.4µM*
COc1ccc(/C=C/C(=O)Oc2cc(O)cc(O)c2)cc1 | . | -1% | -1%[1.84 µM] | -3% | . | 15µM*
CC(C)c1cc(C(=O)N/N=C/c2c[nH]c3ccccc23)n[nH]1 | . | 5% | 16% | 13% | . | 24µM*
O=C(O/N=C1/CCSc2ccccc21)c1ccccc1 | ? | 0% | -5% | 7% | -12% | 0.67µM*
O=C1N/C(=N/S(=O)(=O)Cc2ccccc2)S/C1=C/c1ccc2c(c1)OCO2 | . | -2% | -5% | -2% | . | 27µM*
CCn1c(CNC(C)=O)nnc1SCC(=O)c1ccc(Br)cc1 | -3% | -1% | 0% | -5% | ? | -3%
CCn1c(=O)n(CC)c2cc(NC(=O)C(C)c3ccccc3)c(Br)cc21 (centres undefined) | . | -3% | -7% | -3% | . | -1%
Cc1ccc(-c2nc3cccnc3s2)cc1NS(=O)(=O)c1ccc2c(c1)CCCC2 | 1% | 1% | -1% | -4% | 20% | -18%
CSc1nnc(-c2cc3c(s2)-c2ccccc2CC3)o1 | 1% | ? | ? | 12% | 18µM* | 4.8µM*
CCC(C)NC(=O)Cn1c(COc2ccc(Cl)cc2Cl)nc2ccccc21 (centres undefined) | -2% | ? | ? | 24% | 22µM* | 6µM*
Cc1ccccc1N=Cc1cccc(O)c1O | 2% | 0% | -4% | -8% | 29% | ?
Cc1ccc2nc(-c3ccc(Cl)c(NC(=O)c4ccc5c(c4)OCCO5)c3)oc2c1 | . | . | . | . | -34% | 11µM*
Cc1cc(-c2ccccc2)nc(N/N=C/c2cccnc2)n1 | -18% | -2% | 1% | 5% | . | 12µM*
Cc1ccc(-c2cc(C(=O)NCc3ccco3)c3ccccc3n2)o1 | -9% | -9% | 14% | -6% | -7% | 12µM*
COc1ccc(OC)c(NC(=O)C(C)n2c(=O)c(-c3ccccc3NC(C)=O)nc3ccccc32)c1 (centres undefined) | . | . | . | . | . | -7%
SMILES | Luc counter | ELG1 genotox | Rab9 promoter act | NPC1 prom act | SMN2 splice enh | FLuc counter
CCC(=O)N1CCc2cc(CNC(=O)Cc3ccc(F)cc3)ccc21 | . | . | . | . | . | 1%
COc1ccc2sc(NC(=O)NC(=O)c3c(Cl)cccc3Cl)nc2c1 | . | 0% | -1% | 12% | . | 19µM*
COC(=O)C(C)NC(=O)c1ccc(C(C)(C)C)cc1 (centres undefined) | -4% | 17% | 22% | 21% | ? | 19µM*
O=c1[nH]c(COc2ccc(Br)cc2Cl)nc2ccccc12 | . | 7.3µM* | 3.5µM* | 3.2µM* | . | 1.9µM*
Cc1ccc(F)c(NC(=O)/C(C#N)=C(\O)c2ccc(C(C)(C)C)cc2)c1 | 1% | 6% | 5% | 8% | ? | 12µM*
CCOc1cccc2sc(NC(=O)CS(=O)(=O)c3ccc(C)cc3)nc12 | . | . | . | . | . | -3%
CCCCCC(=O)OCCc1c(C)nc2nc[nH]n2c1=O | 1% | -2% | -18% | 1% | 13% | -17%
COc1ccc(N/C=C\C(=O)c2ccc3c(c2)OCO3)cc1OC | -4% | ? | 25% | 27% | 21% | 1.7µM*
Cc1ccc(CNC(=O)C2(S(=O)(=O)c3ccc(C)cc3)CC2)cc1 | . | -7% | 5% | -3% | . | 5%
Nc1nonc1-c1nc2ccccc2n1CC(=O)N/N=C/c1ccc(-c2cccc(C(=O)O)c2)o1 | 1% | 5% | -3% | 0% | 14% | 27µM*
COc1cc(OC)cc(C(=O)Nc2cc(-c3nc4ccccc4[nH]3)ccc2C)c1 | . | . | . | . | 0% | 7.6µM*
O=c1[nH]c(/C=C/c2ccccc2[N+](=O)[O-])nc2ccccc12 | -1% | 8% | ? | ? | 15% | 4%
COc1cc(OC)cc(-n2c(=O)c3ccccc3n(Cc3ccccc3C#N)c2=O)c1 | . | . | . | . | -3% | -1%
COc1ccc(-c2csc(N3CCC(C(N)=O)CC3)n2)cc1 | . | 7% | ? | 26% | . | 21µM*
Cc1ccc2nc(NC(=O)c3cc(=O)c4cc(C)c(C)cc4o3)sc2c1 | . | . | . | . | -5% | -8%
COc1ccc(NC(=O)CSc2nc3ccccc3c(=O)[nH]2)cc1S(N)(=O)=O | . | 2% | 0% | 1% | . | 19µM*
CC(C)Oc1ccc(C(=O)NCCc2csc(-c3cccc(F)c3)n2)cc1 | . | . | . | . | . | 24µM*
Cc1cc2nc(-c3cccc(NC(=O)c4ccc(Br)o4)c3C)oc2cc1C | -12% | -3% | 21% | 26% | -17% | 4.3µM*
CCOC(=O)c1ccc(NC(=O)CN(C)S(=O)(=O)c2ccc(Br)s2)cc1 | 1% | 0% | -8% | 1% | -19% | ?
COC(=O)c1cnn(-c2nc(-c3ccccc3)cs2)c1N | . | ? | ? | ? | . | 2.7µM*
COc1cc2[nH]c(=O)n3nc(-c4ccccc4)nc3c2cc1OC | -1% | -5% | -2% | -8% | -1% | -13%
N#Cc1nc(-c2ccc(Cl)cc2)oc1NCC1CCCO1 (centres undefined) | 3% | ? | ? | 10% | ? | 21µM*
